Pol beta inh = blocks human DNA polymerase beta activity. P06746. Pol beta primer extension/strand displacement, fluorescence kinetic. Potency, µM (top dose mostly 114 µM), usual class: inhibitors. 1.3% of 340,000 active. AID 485314
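Human Pol beta at 10 nM; strand-displacement substrate 50 nM final. Compound exposure 15 min at room temperature before start, reaction 10 min at room temperature.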
POLK inh = blocks human DNA polymerase kappa activity. purified Pol kappa, fluorescent DNA synthesis assay, 10 min. 0.53% of 400,000 active. Potency, µM (doses to about 107 µM), hits mostly inhibitors
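Enzyme at 10 nM met test compounds for 15 min at room temperature. Substrate addition (50 nM final) began the reaction, which was monitored by fluorescence at 0 and 10 min.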
POLI inh = inhibitors of human DNA polymerase iota; Q9UNA4; Pol iota fluorescent replication assay, 10 min; 1% of 390,000 active; Potency, µM (top dose mostly 115 µM), most hits filed as inhibitors
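Pol iota at 10 nM preincubated 15 min with compounds at room temperature; reaction started with fluorescent substrate, 50 nM final. Fluorescence read kinetically at 0 and 10 min; buffer-only wells as negative control.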
FEN1 inhibitor = inhibitors of human flap endonuclease 1; 0.35% of 390,000 active; AID 588795; Recombinant FEN1 flap cleavage, fluorescence, 15 min; Potency, µM (top dose mostly 114 µM), hits mostly inhibitors; further: nearly all actives have a fitted effect of over 65% in size
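Recombinant FEN1 (10 nM) was preincubated with pin-transferred compounds for 15 min at room temperature, then flap DNA substrate (50 nM final) was added. Plates were read at 0 and 15 min, and normalized concentration–response data were fitted to a four-parameter Hill equation.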
Pol eta inh = blocks human DNA polymerase eta activity; 1.2% of 390,000 active; recombinant Pol eta, fluorescent DNA replication assay; AID 588591; Potency, µM (titrated, usually from 114 µM), hits mostly inhibitors; Q9Y253
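Fluorescent replication assay: 50 nM final substrate added after a 15 min room-temperature compound preincubation with 10 nM enzyme. Signal taken at 0 min and again at 10 min.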
WRN helicase inh = inhibitors of human WRN helicase | WRN helicase unwinding, fluorescent forked duplex, kinetic | Potency, µM (top dose mostly 114 µM), usual class: inhibitors | Q14191 | 0.46% of 360,000 active; further: nearly all actives have a fitted effect of over 55% in size
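Screening of the MLSMR collection measured strand separation of a quenched forked DNA duplex (100 nM) by 20 nM WRN with 2 mM ATP, all final. Compounds were preincubated with enzyme 15 min at room temperature.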
Hits are given with their value; - = inactive; ? = inconclusive; . = no result given; [ ] = remark or other dose. An excerpt weighted towards active compounds, which were near 2.4% of everything screened. The call rests on the fitted dose curve; in most records, active means well fitted curve in the direction sought with a large enough effect; inconclusive means small, poorly fitted or top-dose-only effect, or another doubt; inactive means no such curve, though single readings can be large; an effect the other way counts as inactive or inconclusive.

SMILES	Pol beta inh	POLK inh	POLI inh	FEN1 inhibitor	Pol eta inh	WRN helicase inh
COc1cccc(/C=N/Nc2nnc(C)n2N)c1O	-	-	4µM	-	-	-
NC(=N\N=Cc1ccco1)/C(N)=N/N=Cc1ccco1	.	-	?	-	44.7µM	-
CCCc1nn2c(=O)cc(COc3ccc(/C=C(\C#N)C(=O)Nc4ccccc4)cc3)nc2s1	?	-	-	-	-	.
Cc1ccc2c(=O)c(C(=O)c3ccccc3)cn(CC(=O)NCc3ccccc3)c2n1	?	-	-	-	-	.
CC[C@H](C)[C@H](NC(=O)[C@H](Cc1ccc(O)cc1)NC(=O)[C@H](Cc1cnc[nH]1)NC(=O)[C@H](CCCNC(=N)N)NC(=O)[C@H](CC(C)C)NC(=O)[C@H](C)NC(=O)[C@H](CO)NC(=O)[C@H](Cc1ccc(O)cc1)NC(=O)[C@H](Cc1ccc(O)cc1)NC(=O)[C@H](CCCNC(=N)N)NC(=O)[C@H](C)NC(=O)[C@H](CCSC)NC(=O)[C@H](CC(=O)O)NC(=O)[C@H](CCC(=O)O)NC(=O)[C@H](C)NC(=O)[C@@H]1CCCN1)C(=O)N[C@@H](CC(N)=O)C(=O)N[C@@H](CC(C)C)C(=O)N[C@H](C(=O)N[C@H](C(=O)N[C@@H](CCCNC(=N)N)C(=O)N[C@@H](CCC(N)=O)C(=O)N[C@@H](CCCNC(=N)N)C(=O)N[C@@H](Cc1ccc(O)cc1)C(N)=O)[C@@H](C)O)[C@@H](C)CC	.	-	.	.	.	.
CC(C)ON(C(C(=O)NO)C(C)C)S(=O)(=O)c1ccc(-c2ccccc2)cc1 (configuration not stated)	.	-	.	.	.	.
CCOC(=O)C1=C(C)N=c2s/c(=C\c3ccc(OCC(=O)O)cc3)c(=O)n2C1c1ccc(OC(C)C)cc1 (configuration not stated)	-	-	?	-	?	-
O=C(Nc1ccc(S(=O)(=O)Nc2nccs2)cc1)c1cc(-c2ccccc2Cl)nc2ccccc12	?	-	?	-	28µM	?
O=C(Cc1ccccc1Cl)NC1(O)C(=O)c2ccccc2C1=O	-	-	5µM	-	?	-[11.6 µM]
COc1ccc(Cn2c(C(=O)O)c(CNC3CCCCCC3)c3ccc(OC)cc32)cc1	-	-	-	-	-	.
Cc1ccc(NC(=S)NC(=O)/C=C/c2ccco2)c(O)c1	18µM	?	?	-	?	-
C=C(Br)COC(c1ccco1)[C@H](Cc1ccccc1)NC(=O)OC(C)(C)C (some centres not stated)	.	-	-	-	.	.
CCOC(=O)c1ccc(NC(=O)CSc2c(C(C)C)cnc3c2c(=O)n(C)c(=O)n3C)cc1	-	-	-	-	-	.
O=C(CNC(=O)C(c1ccccc1)c1ccccc1)OCC(=O)c1cccc2ccccc12	.	-	-	-	.	.
Clc1ccc(/C=C\c2nccc3c2[nH]c2ccccc23)cc1	-	-	-	-	-	-
O=S(=O)(Nc1nc2ccccc2nc1Nc1ccc2c(c1)OCCO2)c1cccs1	18µM	-	?	-	?	?
CC(=O)Oc1ccc(-c2nc(-c3ccccc3)no2)cc1	.	-	-	-	.	.
COc1ccc(C(=O)Oc2ccc(C3NC(=O)c4c(sc5c4CCN(C)C5)N3)cc2OC)cc1 (configuration not stated)	-	-	-	-	-	.
O=C(OC1CCOC1=O)c1ccccc1C(=O)c1ccc(Cl)c([N+](=O)[O-])c1 (configuration not stated)	.	-	40µM	-	50µM	-
COc1cccc(N2CCN(C(=O)CCS(=O)(=O)c3ccc4c(c3)oc(=O)n4C)CC2)c1	?	?	71µM	-	?	-
Cc1ccc(-c2nn(CCC(=O)O)cc2/C=C\C(=O)c2ccc(Br)cc2)cc1	-	-	40µM	-	79µM	?
COc1ccc(S(=O)(=O)N(CC(=O)NC(C)c2ccccc2)c2ccc(C)cc2)cc1OC (configuration not stated)	-	-	-	-	-	.
Cc1cc(NCCCCCCCNc2cc(C)nc3cc([N+](=O)[O-])ccc23)c2ccc([N+](=O)[O-])cc2n1	.	-	-	45µM	?	?
Cc1ccc(CN2C(=O)C(O)(CC(=O)c3ccc(C)cc3)c3ccccc32)cc1 (configuration not stated)	-	-	-	-	.	.
Cc1c([N+](=O)[O-])cc(N2C(=O)C=CC2=O)cc1[N+](=O)[O-]	.	?	10µM	-	-	-
SMILES	Pol beta inh	POLK inh	POLI inh	FEN1 inhibitor	Pol eta inh	WRN helicase inh
COC(=O)c1c(C)oc2ccc(N(C(=O)Oc3ccccc3)S(=O)(=O)c3ccc(Cl)c([N+](=O)[O-])c3)cc12	22µM	-	45µM	-	?	-
Cc1ccc(C(=O)OCc2cc(=O)n3nc(-c4cccs4)sc3n2)cc1	18µM	?	?	-	89µM	.
CN1CCN(S(=O)(=O)c2cccc(C(=O)Nc3cc(C(N)=O)cc(C(N)=O)c3)c2)CC1	?	-	?	-	-	-
Cc1[nH]n(-c2ncc(-c3ccccc3)s2)c(=O)c1C(c1ccc(Br)cc1)C(C#N)C#N (configuration not stated)	45µM	?	?	?	22µM	?
CC(C)(C)c1ccc(C(=O)Nc2ccc(S(N)(=O)=O)cc2)cc1	-	-	-	-	-	-
O=c1cc(-c2ccc(O)cc2)oc2c([C@@H]3O[C@H](CO)[C@@H](O)[C@H](O)[C@H]3O)c(O)c([C@@H]3O[C@H](CO)[C@@H](O)[C@H](O)[C@H]3O)c(O)c12	-	-	-	-	-	-
O=C(N/N=C/c1cccc2ccccc12)c1ccncc1	-	-	-	-	-	-
O=C(O)c1ccc(N/N=C/c2ccc(-c3cccc(Cl)c3)o2)cc1	?	-	?	?	79.4µM	-
Cc1cccc(N2CC(C(=O)Nc3nnc(SCC(=O)NCC4CCCO4)s3)CC2=O)c1 (configuration not stated)	-	?	?	-	20µM	?
CN(C)CCCN1C(=O)c2cccc3c(Br)ccc(c23)C1=O	?	-	?	18µM	-	-
